The full ranking holds about 33,000 sequences; the median of “e-score” is about -0.038, and the highest 2% start at about 0.33. The list comes from a sample in which the highest values are over-represented; it also holds similar and randomly drawn sequences.
The sequences below were run against T1, GST-Rok-C97-191 (Bacillus subtilis subsp. subtilis str. …, UniProt O34857 97-191) (assay: protein binding microarray; Rok is a gene silencer of Bacillus subtilis; high values mean tight binding). Conditions: protein: recombinant; tags: GST (pTH5325, pDEST15-Magic modified); dsDNA, one strand shown.
T1 sequence: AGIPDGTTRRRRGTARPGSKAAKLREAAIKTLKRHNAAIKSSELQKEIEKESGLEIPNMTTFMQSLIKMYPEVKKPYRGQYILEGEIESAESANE
Summary of the method: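 Every oligonucleotide joins a 25-mer constant primer to a 35-mer variable part drawn from a de Bruijn sequence of order 10, so each non-palindromic 8-mer appears at least 32 times and each palindromic 8-mer 16 times. The preference for every 8-mer is reported as a unitless, rank-based enrichment score (E-score). This score spans 0.5 for the most favored 8-mer to −0.5 for the most disfavored.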
AGTTAAAA showed a binding signal of 0.324 E-score.
With CTATCGTA the binding signal was 0.357 E-score.
TAGTCGCA showed a binding signal of 0.00372 E-score.
AACATACA gave a binding signal of 0.343 E-score.
Sequence AGACCACG has a binding signal of -0.138 E-score.
Sequence ATTACTCG has a binding signal of 0.198 E-score.
In the case of GCAAACAA, the binding signal is reported as -0.173 E-score.
Work on ATACTAGC yielded a binding signal of 0.288 E-score.
In the case of AAATTATG, the binding signal is reported as 0.224 E-score.
ACTACTAT gave a binding signal of 0.46 E-score.
AGCTCGTA gave a binding signal of 0.00298 E-score.
Work on GCTTATAA yielded a binding signal of 0.101 E-score.
Work on AAGTAGAT yielded a binding signal of 0.407 E-score.
ATGTAAAC showed a binding signal of 0.031 E-score.
In the case of GATAAGTA, the binding signal is reported as 0.238 E-score.
Work on TACCGATA yielded a binding signal of 0.339 E-score.
In the case of ACGTATAC, the binding signal is reported as 0.137 E-score.
CGGAATTC showed a binding signal of 0.0787 E-score.
For GTATAAAA, the binding signal was 0.32 E-score.
CATCAGAC showed a binding signal of -0.171 E-score.
Work on ACTATGTA yielded a binding signal of 0.356 E-score.
With GCTATCTA the binding signal was 0.333 E-score.
Work on AAATGTAA yielded a binding signal of 0.349 E-score.
ACACTGGT showed a binding signal of 0.0216 E-score.
With CAATAAGA the binding signal was -0.045 E-score.
With GACCCAAC the binding signal was -0.142 E-score.
Work on CTAAGACC yielded a binding signal of -0.137 E-score.
For CCTATCTA, the binding signal was 0.319 E-score.
With GATCTAAC the binding signal was 0.0254 E-score.
Work on CCATAGCA yielded a binding signal of -0.0019 E-score.
Sequence AAACTATA has a binding signal of 0.398 E-score.
In the case of CTAAATTA, the binding signal is reported as 0.141 E-score.
CTTTTATA was tested, and the binding signal was 0.236 E-score.
With AGATATCT the binding signal was 0.355 E-score.
For CTACTAGA, the binding signal was 0.293 E-score.
GAATACTA was tested, and the binding signal was 0.209 E-score.
Sequence CCTAATGC has a binding signal of -0.154 E-score.
With CAAGTTGA the binding signal was -0.0731 E-score.
CTTTTTTA was tested, and the binding signal was -0.151 E-score.
AAGATATA was tested, and the binding signal was 0.347 E-score.
AAAATACG gave a binding signal of 0.266 E-score.
Sequence ACTAATAC has a binding signal of 0.248 E-score.
Sequence AACACCCA has a binding signal of -0.114 E-score.
CCAACTCG showed a binding signal of -0.0471 E-score.
AAATGGTT showed a binding signal of 0.177 E-score.
In the case of AATTATAA, the binding signal is reported as 0.274 E-score.
GAGAGCTC gave a binding signal of -0.123 E-score.
AATAATAA gave a binding signal of 0.371 E-score.
For ACATGCGG, the binding signal was 0.0405 E-score.
For GAGAAAAA, the binding signal was 0.0631 E-score.
In the case of GATACTAC, the binding signal is reported as 0.313 E-score.
Sequence AATAGCTG has a binding signal of 0.186 E-score.
With AAGCTACG the binding signal was 0.0766 E-score.
AGAATATA showed a binding signal of 0.231 E-score.
CAATGACG was tested, and the binding signal was -0.168 E-score.
AAAATCTC gave a binding signal of 0.242 E-score.
With ATTTTGTA the binding signal was 0.228 E-score.
In the case of ACAGTCCC, the binding signal is reported as -0.126 E-score.
With CACTAGCA the binding signal was -0.154 E-score.
CGGTAAAC showed a binding signal of 0.0274 E-score.
With TGCCTGAA the binding signal was -0.0885 E-score.
Work on GGAAATTA yielded a binding signal of 0.28 E-score.
Work on AAAAACTA yielded a binding signal of 0.426 E-score.
With AAACTAAT the binding signal was 0.36 E-score.
In the case of AACTGGAC, the binding signal is reported as -0.0284 E-score.
Sequence CATACATA has a binding signal of 0.234 E-score.
For CGATCAAG, the binding signal was -0.0651 E-score.
Sequence CGTGCACC has a binding signal of -0.199 E-score.
With GCGGCAGA the binding signal was -0.0665 E-score.
CGTGTAAC showed a binding signal of 0.0552 E-score.
Sequence AGTCAGCA has a binding signal of -0.0559 E-score.
Work on CTTATTTA yielded a binding signal of 0.184 E-score.
GACTTTAC was tested, and the binding signal was -0.0515 E-score.
AGAGGCAT was tested, and the binding signal was 0.0046 E-score.
CTAGAAAC showed a binding signal of 0.34 E-score.
Sequence CCGCCTAG has a binding signal of -0.149 E-score.
With CTACTTTC the binding signal was 0.275 E-score.
Sequence GGCAGTTA has a binding signal of 0.0872 E-score.
TCACTAGA showed a binding signal of 0.155 E-score.
GCCCTGTA was tested, and the binding signal was -0.192 E-score.
Sequence ACGCGGGA has a binding signal of -0.0896 E-score.
With CGTCCACG the binding signal was -0.161 E-score.
For AGCTATCA, the binding signal was 0.335 E-score.
In the case of ACGGGTAG, the binding signal is reported as 0.0714 E-score.
ACGCGCAT showed a binding signal of -0.158 E-score.
With ACATTTGC the binding signal was 0.205 E-score.
In the case of AATTACAT, the binding signal is reported as 0.339 E-score.
ACTATTAT showed a binding signal of 0.364 E-score.
TGGGACAA showed a binding signal of -0.0222 E-score.
GTATTTGA showed a binding signal of 0.0326 E-score.
With ATAAAATA the binding signal was 0.396 E-score.
With GCCGTAAA the binding signal was -0.0195 E-score.
Work on AACTACTT yielded a binding signal of 0.392 E-score.
TATAGAAA was tested, and the binding signal was 0.397 E-score.
With AATCTAAC the binding signal was 0.199 E-score.
Work on ATATATAA yielded a binding signal of 0.449 E-score.
CAGTAATC gave a binding signal of -0.0737 E-score.
For GATCAATA, the binding signal was 0.0798 E-score.
GCATACTA showed a binding signal of 0.241 E-score.
AGCAATTC was tested, and the binding signal was 0.115 E-score.
Work on CAAACTAC yielded a binding signal of 0.446 E-score.
AGTATTTA was tested, and the binding signal was 0.301 E-score.
GAGATATC gave a binding signal of 0.182 E-score.
Sequence GCGTCCGA has a binding signal of -0.026 E-score.
For AAACTACC, the binding signal was 0.473 E-score.
CAAACGCC showed a binding signal of -0.166 E-score.
With CAGATATA the binding signal was 0.195 E-score.
With ATGTGCAC the binding signal was -0.0271 E-score.
CAGCCCTG was tested, and the binding signal was -0.157 E-score.
ATAGTTTG showed a binding signal of 0.366 E-score.
ATAGCTAG showed a binding signal of 0.271 E-score.
